# Assay results: the supplement of paper PMC12297408
# Counter-ions that a name gives are not always drawn. In all, about 1,300 compounds went through this assay and about 40 (3%) showed activity. This excerpt belongs to a sample that is enriched for actives.
# Tested on: Plasmodium falciparum NF54/iGP1_RE9H ulg8 stage V gametocytes
# Assay: gametocyte viability (luciferase signal relative to DMSO control) (% of DMSO control); higher = less gametocytocidal activity, active = 50 or less
# Details: exposure time: 72 h
# Procedure, shortened: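 Stage V gametocytes of the NF54/iGP1_RE9Hulg8 line (day 12; ~2.5% gametocytemia, 3% hematocrit), in medium containing 0.5% Albumax II, were dispensed into 96-well plates with compounds spotted in nanolitre volumes from 10 mM DMSO stocks, for final concentrations of 10 µM or 1 µM in a single well each. After 72 h at 37 °C, 90 µl from each well was combined with 10 µl D-luciferin (30 mg/ml), and luminescence was measured on an IVIS Lumina II. Viability was expressed against the mean of the DMSO vehicle wells on the same plate.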
Structure (SMILES),gametocyte viability (concentration: 1 µM),gametocyte viability (concentration: 10 µM)
Cc1c(C)c2c(c(C)c1O)CCC(C)(COc1ccc(CC3SC(=O)NC3=O)cc1)O2 (stereo not given) [Troglitazone],81.7 (inactive),76.3 (inactive)
"COCCc1ccc(OCC(O)CNC(C)C)cc1 (racemic) [Metoprolol-(+,-) (+)-tartrate salt]",94 (inactive),94 (inactive)
CC(C)(C)CC(C)(C)c1ccc(OCCOCC[N+](C)(C)Cc2ccccc2)cc1 [Benzethonium chloride],82.1 (inactive),9.32 (active)
C[C@]12CC[C@@H]3c4ccc(O)cc4CC[C@H]3[C@@H]1C[C@@H](O)[C@@H]2O [Estriol],94.6 (inactive),92.2 (inactive)
C[C@]12CC[C@@H]3c4ccc(O)cc4CC[C@H]3[C@@H]1CCC2=O [Estrone],99.2 (inactive),96.4 (inactive)
CC1(C)O[C@@H]2C[C@H]3[C@@H]4C[C@H](F)C5=CC(=O)C=C[C@]5(C)[C@H]4[C@@H](O)C[C@]3(C)[C@]2(C(=O)CO)O1 [Flunisolide],87.5 (inactive),88.9 (inactive)
CC[C@@H]1C(=O)OC[C@@H]1Cc1cncn1C [Pilocarpine nitrate],98.2 (inactive),98 (inactive)
C[C@H](CCC(=O)O)[C@H]1CC[C@H]2[C@@H]3C(=O)C[C@@H]4CC(=O)CC[C@]4(C)[C@H]3CC(=O)[C@]12C [Dehydrocholic acid],95.4 (inactive),93.6 (inactive)
O=C1CC[C@@H](C(=O)N2CSC[C@H]2C(=O)O)N1 [Pidotimod],83.8 (inactive),81.2 (inactive)
C#C[C@]1(O)CC[C@H]2[C@@H]3CCC4=CCCC[C@@H]4[C@H]3CC[C@@]21C [Lynestrenol],86 (inactive),89.2 (inactive)
CN1CCN(CCCN2c3ccccc3Sc3ccc(C(F)(F)F)cc32)CC1 [Trifluoperazine dihydrochloride],82.8 (inactive),46.8 (active)
CC[N+](CC)(CC)CCC(O)(c1ccccc1)C1CCCCC1 (stereo not drawn) [Tridihexethyl chloride],95.7 (inactive),100 (inactive)
Oc1c(Cl)cc(Cl)c2cccnc12 [Chloroxine],83.4 (inactive),84.2 (inactive)
Clc1ccc(C(Cn2ccnc2)OCc2c(Cl)cccc2Cl)c(Cl)c1 (stereo not given) [Isoconazole],91.2 (inactive),90.9 (inactive)
CN1CCN(CC(=O)N2c3ccccc3C(=O)Nc3cccnc32)CC1 [Pirenzepine dihydrochloride],86.5 (inactive),83.3 (inactive)
CCN(CCO)CCCC(C)Nc1ccnc2cc(Cl)ccc12 (stereo not drawn) [Hydroxychloroquine sulfate],83.3 (inactive),80.8 (inactive)
CCOC(=O)NNc1nncc2ccccc12 [Todralazine hydrochloride],86.1 (inactive),76.5 (inactive)
CCCCNc1c(C(=O)OCC)c(C)nc2c1cnn2CC [Tracazolate hydrochloride],88.5 (inactive),76.3 (inactive)

Structure (SMILES),gametocyte viability (concentration: 1 µM),gametocyte viability (concentration: 10 µM)
"O=C1c2cccc(O)c2C(=O)c2c(O)cccc21 [1,8-Dihydroxyanthraquinone]",82.8 (inactive),85.1 (inactive)
C[N+]1(C)CCC(=C(c2ccccc2)c2ccccc2)CC1 [Diphemanil methylsulfate],87 (inactive),83 (inactive)
CCOC(=O)O[C@]1(C(=O)OCCl)CC[C@H]2[C@@H]3CCC4=CC(=O)C=C[C@]4(C)[C@H]3[C@@H](O)C[C@@]21C [Loteprednol etabonate],88.2 (inactive),85 (inactive)
"CN(Cc1cnc2nc(N)nc(N)c2n1)c1ccc(C(=O)N[C@@H](CCC(=O)O)C(=O)O)cc1 (racemic) [Amethopterin (R,S)]",80.3 (inactive),83.6 (inactive)
COc1cccc2c1C(=O)c1c(O)c3c(c(O)c1C2=O)C[C@@](O)(C(C)=O)C[C@@H]3O[C@H]1C[C@H](N)[C@H](O)[C@H](C)O1 [Daunorubicin hydrochloride],69.8 (inactive),7.37 (active)
CN(C)[C@@H]1C(=O)C(C(=O)NCNCCCC[C@H](N)C(=O)O)=C(O)[C@@]2(O)C(=O)C3=C(O)c4c(O)cccc4[C@@](C)(O)[C@H]3C[C@@H]12 [Lymecycline],88.7 (inactive),84.6 (inactive)
Cc1cccn2c(=O)c(-c3nnn[nH]3)cnc12 [Pemirolast potassium],80.6 (inactive),84.7 (inactive)
CN/C(=N\CCSCc1nc[nH]c1C)NC#N [Cimetidine],100 (inactive),94.5 (inactive)
COc1cc(C(=O)N2CCOCC2)cc(OC)c1OC [Trimetozine],81.7 (inactive),80.2 (inactive)
CC(C)(Sc1cc(C(C)(C)C)c(O)c(C(C)(C)C)c1)Sc1cc(C(C)(C)C)c(O)c(C(C)(C)C)c1 [Probucol],84.2 (inactive),85.2 (inactive)
CN(C)CCOC1=Cc2ccccc2Sc2ccc(Cl)cc21 [Zotepine],91.1 (inactive),86 (inactive)
COCCCOc1ccnc(C[S+]([O-])c2nc3ccccc3[nH]2)c1C (stereo not given) [Rabeprazole Sodium salt],83.8 (inactive),80.3 (inactive)
Cc1ncc(C[n+]2csc(CCO)c2C)c(N)n1 [Thiamine hydrochloride],94 (inactive),89.4 (inactive)
C[C@]12CC[C@@H]3c4ccc(O)cc4CC[C@H]3[C@@H]1CC[C@@H]2O [Estradiol-17 beta],69.7 (inactive),41.9 (active)
CN(Cc1cnc2nc(N)nc(N)c2n1)c1ccc(C(=O)N[C@@H](CCC(=O)O)C(=O)O)cc1 [Methotrexate],91.4 (inactive),87.9 (inactive)
CCN(CC)CCCC(C)Nc1c2ccc(Cl)cc2nc2ccc(OC)cc12 (stereo not drawn) [Quinacrine dihydrochloride dihydrate],113 (inactive),44.5 (active)
CN(C)CCOC(C)(c1ccccc1)c1ccccn1 (stereo not given) [Doxylamine succinate],87.8 (inactive),87.7 (inactive)
